Measured values from article PMC7826789 (International Journal of Molecular Sciences, 2021).

How the values were obtained:
Details in all cases: Compound Concentration (nM):1000
DLK = test system: T1, DLK
T1 construct: gene MAP3K12

DMPK2 = test system: T2, DMPK2
T2 construct: gene CDC42BPG

DMPK = test system: DMPK
DRAK1 = test system: T3, DRAK1
T3 construct: gene STK17A

DRAK2 = test system: T4, DRAK2
T4 construct: gene STK17B

DYRK1A = test system: DYRK1A
DYRK1B = test system: DYRK1B
DYRK2 = test system: DYRK2
EGFR(E746-A750del) = test system: EGFR(E746-A750del)
EGFR(G719C) = test system: EGFR(G719C)
EGFR(G719S) = test system: EGFR(G719S)
[1] = test system: EGFR(L747-E749del, A750P)
[2] = test system: EGFR(L747-S752del, P753S)
EGFR(L747-T751del,Sins) = test system: EGFR(L747-T751del,Sins)
EGFR(L858R) = test system: EGFR(L858R)
EGFR(L858R,T790M) = test system: EGFR(L858R,T790M)
EGFR(L861Q) = test system: EGFR(L861Q)
EGFR(S752-I759del) = test system: EGFR(S752-I759del)
EGFR(T790M) = test system: EGFR(T790M)
EGFR = test system: EGFR
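Also: KINOMEscan scanMAX binding as percent activity remaining versus control; lower means stronger binding.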

Compound	Percent Control (DLK) [%]	Percent Control (DMPK2) [%]	Percent Control (DMPK) [%]	Percent Control (DRAK1) [%]	Percent Control (DRAK2) [%]	Percent Control (DYRK1A) [%]	Percent Control (DYRK1B) [%]	Percent Control (DYRK2) [%]	Percent Control (EGFR(E746-A750del)) [%]	Percent Control (EGFR(G719C)) [%]	Percent Control (EGFR(G719S)) [%]	Percent Control [1] [%]	Percent Control [2] [%]	Percent Control (EGFR(L747-T751del,Sins)) [%]	Percent Control (EGFR(L858R)) [%]	Percent Control (EGFR(L858R,T790M)) [%]	Percent Control (EGFR(L861Q)) [%]	Percent Control (EGFR(S752-I759del)) [%]	Percent Control (EGFR(T790M)) [%]	Percent Control (EGFR) [%]
Cl.O=C(O[C@H]1CN[C@H](C#Cc2cc3ncnc(Nc4ccc5c(cnn5Cc5ccccc5)c4)c3s2)C1)N1CCOCC1 [GSK200398A]	71	100	100	89	99	76	100	84	38	0.1	2	66	20	24	9.2	87	0.3	3.1	44	25
COc1cc2ncn(-c3cc(O[C@H](C)c4ccccc4Cl)c(C(N)=O)s3)c2cc1OC [GSK237701A]	59	91	100	100	89	92	100	68	85	64	69	100	86	87	100	79	97	100	75	100
NS(=O)(=O)c1ccc(Nc2ncc(-c3ccccc3)o2)cc1 [GW572399X]	81	100	100	85	100	92	81	57	98	100	100	68	100	100	88	96	100	100	92	88
CCS(=O)(=O)c1ccc(OC)c(Nc2ncc(-c3cccc(F)c3)o2)c1 [GW621970X]	71	100	100	100	100	61	67	41	73	100	92	72	75	84	92	100	79	73	100	85
CC1=C(C(=O)Nc2ccc3[nH]ncc3c2)C(c2ccc(Cl)c(Cl)c2)CC(=O)N1 (centres unmarked) [GSK299115A]	77	82	100	100	84	70	59	68	98	66	100	100	97	100	100	65	86	89	77	100
COc1cccc(-c2c[nH]c3c(N/N=C/c4ccncc4)ncnc23)c1 [GW814408X]	87	82	100	17	32	7.6	24	8.3	12	27	32	18	16	35	23	30	41	41	53	30
Cc1cc(O)cc(C)c1/C=C/c1cncc(C(N)=O)c1 [GW435821X]	90	100	100	100	100	93	100	75	69	89	67	68	87	100	80	100	71	78	94	78
CC(C)COC(=O)c1ccc2c(c1)/C(=C/Nc1ccc(S(N)(=O)=O)cc1)C(=O)N2 [GW416981X]	14	100	100	0.3	5.5	26	45	18	82	4.6	32	62	48	60	15	100	8.8	100	95	13
NS(=O)(=O)c1ccc(N/N=C2\C(=O)Nc3ccc(C(=O)NCc4ccncc4)cc32)cc1 [GW300657X]	76	91	100	0.3	4.7	63	97	37	91	100	97	100	90	81	94	100	91	98	100	93
C/C(Nc1ccc(S(N)(=O)=O)cc1)=C1/C(=O)Nc2ccccc21 [GW335962X]	73	97	99	100	97	77	93	46	100	91	63	93	82	100	100	95	68	100	74	100
